# Targets with a hit are over-represented here; the source holds about 8,800 in all. About 0.5% of all pairs of compound and target were hits. Unmarked numbers belong to inactive results.
# Legend:
# Test in all cases: log2 fold change, soluble protein after heating vs DMSO (PISA); higher = thermal stabilisation; K562 lysate, 10 uM; active = over 0.2 and 3.5 SD of the protein, either way, in both replicates (recomputed)
# lapatinib = compound: CS(=O)(=O)CCNCc1ccc(-c2ccc3ncnc(Nc4ccc(OCc5cccc(F)c5)c(Cl)c4)c3c2)o1 [lapatinib]
# In short: (§1)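 Following dounce homogenisation of K562 pellets in PBS pH 7.4 with 1 mM MgCl2, crude extract at 1 mg/mL protein was incubated for 30 min with 10 μM compound. Aliquots were then heated for 3 min over 48°C-58°C and pooled, NP-40 was added to 0.5% at 4°C, and soluble protein was recovered as the supernatant at 21,000xg for 90 min. Channel-sum-equalised TMTpro 16plex LC-MS/MS quantified this protein. Each value, from duplicates, is a log-two fold change in thermal stability relative to solvent controls.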
# pictilisib = compound: CS(=O)(=O)N1CCN(Cc2cc3nc(-c4cccc5[nH]ncc45)nc(N4CCOCC4)c3s2)CC1 [pictilisib]
# In short: as §1
# crizotinib = compound: C[C@@H](Oc1cc(-c2cnn(C3CCNCC3)c2)cnc1N)c1c(Cl)ccc(F)c1Cl [crizotinib]
# In short: as §1
# [1] = compound: C[C@H](C1=CC=C(C=C1)C(=O)NC2=C3C=CNC3=NC=C2)N
# In short: as §1
# duvelisib = compound: C[C@H](Nc1ncnc2nc[nH]c12)c1cc2cccc(Cl)c2c(=O)n1-c1ccccc1 [duvelisib]
# In short: as §1
# gandotinib = compound: Cc1cc(Nc2cc(CN3CCOCC3)c3nc(C)c(Cc4ccc(Cl)cc4F)n3n2)n[nH]1 [gandotinib]
# In short: as §1
# tozasertib = compound: Cc1cc(Nc2cc(N3CCN(C)CC3)nc(Sc3ccc(NC(=O)C4CC4)cc3)n2)n[nH]1 [tozasertib]
# In short: as §1
# doramapimod = compound: Cc1ccc(-n2nc(C(C)(C)C)cc2NC(=O)Nc2ccc(OCCN3CCOCC3)c3ccccc23)cc1 [doramapimod]
# In short: as §1
# bafetinib = compound: Cc1ccc(NC(=O)c2ccc(CN3CC[C@H](N(C)C)C3)c(C(F)(F)F)c2)cc1Nc1nccc(-c2cncnc2)n1 [bafetinib]
# In short: as §1
# [2] = compound: Cc1cccc(CC(=O)N2CCc3c2ccc(-c2cn(C)c4ncnc(N)c24)c3F)n1
# In short: as §1
# nilotinib = compound: Cc1cn(-c2cc(NC(=O)c3ccc(C)c(Nc4nccc(-c5cccnc5)n4)c3)cc(C(F)(F)F)c2)cn1 [nilotinib]
# In short: as §1
# [3] = compound: Cc1nc(Nc2n[nH]c3c2CN(C(=O)N[C@H](CN(C)C)c2ccccc2)C3(C)C)c2sccc2n1
# In short: as §1
# dasatinib = compound: Cc1nc(Nc2ncc(C(=O)Nc3c(C)cccc3Cl)s2)cc(N2CCN(CCO)CC2)n1 [dasatinib]
# In short: as §1
# [4] = compound: Cc1ncc(-c2ccnc(Nc3ccc(S(C)(=O)=O)cc3)n2)n1C(C)C
# In short: as §1
# [5] = compound: Cn1cc(-c2ccc3c(c2)CCN3C(=O)Cc2cccc(C(F)(F)F)c2)c2c(N)ncnc21
# In short: as §1
# quisinostat = compound: Cn1cc(CNCC2CCN(c3ncc(C(=O)NO)cn3)CC2)c2ccccc21 [quisinostat]
# In short: as §1
# tipifarnib = compound: Cn1cncc1[C@@](N)(c1ccc(Cl)cc1)c1ccc2c(c1)c(-c1cccc(Cl)c1)cc(=O)n2C [tipifarnib]
# In short: as §1
# [6] = compound: NC(=O)Nc1cc(-c2cccc(F)c2)sc1C(=O)N[C@H]1CCCNC1
# In short: as §1
# [7] = compound: NC(=O)c1cnc(N[C@@H]2CCCC[C@@H]2N)nc1Nc1cccc(-n2nccn2)c1
# In short: as §1
# [8] = compound: NC1(c2ccc(-c3nc4ccn5c(=O)[nH]nc5c4cc3-c3ccccc3)cc2)CCC1
# In short: as §1
# Chain of UniProt Q9UHD1 (Q9UHD1 whole entry, looked up): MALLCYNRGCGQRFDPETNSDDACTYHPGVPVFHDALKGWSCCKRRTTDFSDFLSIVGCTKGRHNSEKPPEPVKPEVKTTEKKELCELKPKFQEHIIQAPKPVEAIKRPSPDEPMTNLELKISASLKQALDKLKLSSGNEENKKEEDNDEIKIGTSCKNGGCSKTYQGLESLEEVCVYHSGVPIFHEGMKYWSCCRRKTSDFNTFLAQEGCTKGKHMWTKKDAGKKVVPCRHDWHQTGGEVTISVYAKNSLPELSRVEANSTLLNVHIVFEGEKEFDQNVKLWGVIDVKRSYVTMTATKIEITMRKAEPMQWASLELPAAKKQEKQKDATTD
# Chain of UniProt P33240 (P33240 whole entry, looked up): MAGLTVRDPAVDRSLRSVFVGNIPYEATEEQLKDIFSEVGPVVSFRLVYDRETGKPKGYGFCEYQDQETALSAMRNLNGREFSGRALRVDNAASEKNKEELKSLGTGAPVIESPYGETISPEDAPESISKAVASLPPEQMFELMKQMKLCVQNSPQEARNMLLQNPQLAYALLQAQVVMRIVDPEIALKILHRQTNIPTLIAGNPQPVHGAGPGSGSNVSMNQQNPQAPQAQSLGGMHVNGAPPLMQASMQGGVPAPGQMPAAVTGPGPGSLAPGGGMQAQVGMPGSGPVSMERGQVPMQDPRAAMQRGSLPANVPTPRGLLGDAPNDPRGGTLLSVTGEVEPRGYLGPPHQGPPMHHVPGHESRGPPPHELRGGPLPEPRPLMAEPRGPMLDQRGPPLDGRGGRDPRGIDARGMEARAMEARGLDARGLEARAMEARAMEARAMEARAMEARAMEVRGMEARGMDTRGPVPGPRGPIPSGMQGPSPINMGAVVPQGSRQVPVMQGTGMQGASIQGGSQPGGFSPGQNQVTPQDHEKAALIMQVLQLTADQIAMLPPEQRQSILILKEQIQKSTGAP
# Chain of UniProt Q96DG6 (Q96DG6 whole entry, looked up): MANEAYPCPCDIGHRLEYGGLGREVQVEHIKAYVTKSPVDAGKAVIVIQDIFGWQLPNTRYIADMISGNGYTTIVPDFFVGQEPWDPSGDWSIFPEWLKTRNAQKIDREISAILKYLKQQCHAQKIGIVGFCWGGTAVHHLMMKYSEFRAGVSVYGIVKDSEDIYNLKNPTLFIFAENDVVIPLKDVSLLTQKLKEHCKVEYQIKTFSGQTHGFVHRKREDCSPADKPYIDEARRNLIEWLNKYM
# Chain of UniProt Q92796 (Q92796 whole entry, looked up): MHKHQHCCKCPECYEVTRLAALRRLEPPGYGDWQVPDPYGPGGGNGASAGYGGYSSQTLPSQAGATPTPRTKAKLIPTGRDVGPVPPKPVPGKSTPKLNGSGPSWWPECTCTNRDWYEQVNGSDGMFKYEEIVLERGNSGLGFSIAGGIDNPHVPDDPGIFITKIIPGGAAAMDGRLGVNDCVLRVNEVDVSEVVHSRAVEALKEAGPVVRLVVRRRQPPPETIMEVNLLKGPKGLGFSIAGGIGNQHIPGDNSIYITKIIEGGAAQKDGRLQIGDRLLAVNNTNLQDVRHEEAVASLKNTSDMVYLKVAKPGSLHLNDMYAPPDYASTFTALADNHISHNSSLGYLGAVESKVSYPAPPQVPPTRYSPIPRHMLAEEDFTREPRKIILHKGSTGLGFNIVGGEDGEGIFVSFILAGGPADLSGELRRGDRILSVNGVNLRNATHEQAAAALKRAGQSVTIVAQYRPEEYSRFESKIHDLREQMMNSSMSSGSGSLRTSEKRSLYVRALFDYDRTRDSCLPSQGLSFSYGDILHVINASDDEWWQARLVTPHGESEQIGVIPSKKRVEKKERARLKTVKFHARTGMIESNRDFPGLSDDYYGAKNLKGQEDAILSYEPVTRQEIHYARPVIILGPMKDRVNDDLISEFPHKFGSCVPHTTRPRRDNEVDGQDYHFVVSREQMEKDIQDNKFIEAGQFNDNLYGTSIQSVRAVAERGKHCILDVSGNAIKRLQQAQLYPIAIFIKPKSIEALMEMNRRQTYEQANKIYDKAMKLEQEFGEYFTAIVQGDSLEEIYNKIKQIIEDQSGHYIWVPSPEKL
# Chain of UniProt Q13217 (Q13217 whole entry, looked up): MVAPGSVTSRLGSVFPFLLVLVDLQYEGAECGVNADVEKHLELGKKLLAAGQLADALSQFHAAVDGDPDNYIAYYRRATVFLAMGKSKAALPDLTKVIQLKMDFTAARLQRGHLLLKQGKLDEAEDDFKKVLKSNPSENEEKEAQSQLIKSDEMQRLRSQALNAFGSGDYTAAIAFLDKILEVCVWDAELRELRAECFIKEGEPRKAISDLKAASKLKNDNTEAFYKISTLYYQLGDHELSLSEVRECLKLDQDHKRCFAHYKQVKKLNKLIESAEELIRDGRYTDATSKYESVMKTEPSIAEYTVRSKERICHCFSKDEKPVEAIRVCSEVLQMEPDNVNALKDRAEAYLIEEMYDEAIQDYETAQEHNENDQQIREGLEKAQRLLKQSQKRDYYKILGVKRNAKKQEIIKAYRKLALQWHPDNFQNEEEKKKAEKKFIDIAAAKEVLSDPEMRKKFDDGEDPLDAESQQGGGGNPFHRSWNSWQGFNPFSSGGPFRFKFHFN
# Chain of UniProt Q8WYQ5 (Q8WYQ5 whole entry, looked up): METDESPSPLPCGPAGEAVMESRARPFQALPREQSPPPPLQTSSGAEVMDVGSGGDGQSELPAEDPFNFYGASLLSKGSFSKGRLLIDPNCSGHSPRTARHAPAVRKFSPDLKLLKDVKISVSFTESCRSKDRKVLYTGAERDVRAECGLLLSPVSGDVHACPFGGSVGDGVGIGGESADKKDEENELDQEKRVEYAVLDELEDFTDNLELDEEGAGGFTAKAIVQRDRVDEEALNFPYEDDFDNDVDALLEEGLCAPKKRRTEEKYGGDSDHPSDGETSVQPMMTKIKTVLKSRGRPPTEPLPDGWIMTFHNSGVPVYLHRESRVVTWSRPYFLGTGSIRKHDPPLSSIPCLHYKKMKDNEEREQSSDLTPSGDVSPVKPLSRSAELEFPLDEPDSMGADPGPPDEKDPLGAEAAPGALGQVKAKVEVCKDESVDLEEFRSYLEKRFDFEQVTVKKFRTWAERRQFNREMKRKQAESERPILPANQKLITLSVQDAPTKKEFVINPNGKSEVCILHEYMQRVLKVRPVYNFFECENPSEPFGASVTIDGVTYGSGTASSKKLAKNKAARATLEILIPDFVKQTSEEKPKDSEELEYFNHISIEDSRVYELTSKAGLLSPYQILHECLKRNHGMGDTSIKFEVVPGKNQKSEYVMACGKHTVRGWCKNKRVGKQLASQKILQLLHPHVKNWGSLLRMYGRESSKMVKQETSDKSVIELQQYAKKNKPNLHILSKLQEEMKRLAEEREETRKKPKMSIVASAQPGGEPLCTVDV
# Chain of UniProt Q96LJ7 (Q96LJ7 whole entry, looked up): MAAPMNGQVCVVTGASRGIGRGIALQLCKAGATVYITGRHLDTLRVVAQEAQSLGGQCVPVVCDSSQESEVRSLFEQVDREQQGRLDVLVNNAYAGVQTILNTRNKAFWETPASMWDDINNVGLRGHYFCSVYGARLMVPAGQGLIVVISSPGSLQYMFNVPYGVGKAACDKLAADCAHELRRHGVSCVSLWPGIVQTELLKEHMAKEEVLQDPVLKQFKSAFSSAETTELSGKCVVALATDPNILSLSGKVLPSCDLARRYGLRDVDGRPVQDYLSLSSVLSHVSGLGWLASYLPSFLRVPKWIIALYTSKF
# Chain of UniProt Q9NZN8 (Q9NZN8 whole entry, looked up): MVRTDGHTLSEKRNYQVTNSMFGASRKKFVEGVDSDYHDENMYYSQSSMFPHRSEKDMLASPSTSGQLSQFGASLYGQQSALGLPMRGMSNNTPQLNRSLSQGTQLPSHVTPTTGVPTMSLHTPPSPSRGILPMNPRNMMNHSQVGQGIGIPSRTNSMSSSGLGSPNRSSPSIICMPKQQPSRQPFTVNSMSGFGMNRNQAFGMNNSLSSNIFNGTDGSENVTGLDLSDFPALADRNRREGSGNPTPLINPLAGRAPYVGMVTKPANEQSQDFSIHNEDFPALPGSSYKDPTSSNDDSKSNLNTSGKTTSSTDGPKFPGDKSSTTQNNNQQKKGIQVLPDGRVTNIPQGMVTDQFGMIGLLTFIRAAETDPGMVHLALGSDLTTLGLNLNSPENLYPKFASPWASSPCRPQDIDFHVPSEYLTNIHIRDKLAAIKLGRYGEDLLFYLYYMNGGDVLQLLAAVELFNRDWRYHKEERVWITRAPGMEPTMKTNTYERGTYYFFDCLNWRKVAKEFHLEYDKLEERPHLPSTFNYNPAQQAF
# Chain of UniProt Q9P0U4 (Q9P0U4 whole entry, looked up): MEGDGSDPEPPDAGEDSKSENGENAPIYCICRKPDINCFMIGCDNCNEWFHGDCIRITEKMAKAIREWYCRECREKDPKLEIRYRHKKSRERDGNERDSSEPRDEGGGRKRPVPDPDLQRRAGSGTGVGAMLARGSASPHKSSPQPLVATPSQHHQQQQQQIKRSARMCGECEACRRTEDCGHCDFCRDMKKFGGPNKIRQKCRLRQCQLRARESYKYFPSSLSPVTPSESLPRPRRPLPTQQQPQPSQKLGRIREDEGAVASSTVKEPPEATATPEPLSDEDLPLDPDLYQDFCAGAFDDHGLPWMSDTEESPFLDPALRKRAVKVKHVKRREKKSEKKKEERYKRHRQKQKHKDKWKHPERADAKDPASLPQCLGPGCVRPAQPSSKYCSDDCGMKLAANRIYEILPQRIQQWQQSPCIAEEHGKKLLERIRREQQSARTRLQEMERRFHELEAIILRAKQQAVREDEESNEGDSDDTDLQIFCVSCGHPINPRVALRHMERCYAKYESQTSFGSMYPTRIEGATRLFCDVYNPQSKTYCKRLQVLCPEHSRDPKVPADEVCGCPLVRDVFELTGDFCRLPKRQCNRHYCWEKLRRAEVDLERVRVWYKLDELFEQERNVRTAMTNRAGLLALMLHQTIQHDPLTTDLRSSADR
# Chain of UniProt P61024 (P61024 whole entry, looked up): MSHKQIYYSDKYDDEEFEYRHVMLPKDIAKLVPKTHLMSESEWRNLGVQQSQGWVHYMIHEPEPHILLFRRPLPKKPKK
Target,log2 fold change (lapatinib),log2 fold change (pictilisib),log2 fold change (crizotinib),log2 fold change [1],log2 fold change (duvelisib),log2 fold change (gandotinib),log2 fold change (tozasertib),log2 fold change (doramapimod),log2 fold change (bafetinib),log2 fold change [2],log2 fold change (nilotinib),log2 fold change [3],log2 fold change (dasatinib),log2 fold change [4],log2 fold change [5],log2 fold change (quisinostat),log2 fold change (tipifarnib),log2 fold change [6],log2 fold change [7],log2 fold change [8]
CHORDC1 (UniProt Q9UHD1),-0.001,0.009,0.022,0.18,0.006,-0.011,0.022,-0.028,0.022,-0.031,0.024,-0.003,0.016,0.034,0.008,0.018,0.021,-0.015,0,-0.005
CSNK1G3 (UniProt Q9Y6M4),-0.155,0.118,0.026,0.214,-0.042,-0.032,-0.048,-0.003,-0.09,-0.021,-0.029,0.428 (active),0.002,0.388 (active),0.014,-0.067,0.001,0.397 (active),0,0.086
CSTF2 (UniProt P33240),-0.006,-0.049,0.003,-0.025,0.044,0.051,0.033,0.036,0.03,-0.001,0.031,0.038,0.03,-0.017,-0.029,0.033,-0.021,-0.013,-0.007,0.052
CMBL (UniProt Q96DG6),-0.024,0.076,0.065,-0.162,0.031,0.127,0.016,-0.021,-0.028,-0.001,-0.029,0.054,0.155,0.006,-0.025,-0.047,-0.001,-0.027,-0.023,0.149
COG5 isoform 2 (UniProt Q9UP83),-0.059,-0.03,-0.025,0.027,0.007,-0.071,0.013,-0.024,-0.034,0.062,-0.023,0.057,-0.153,-0.003,0.037,-0.031,-0.019,0.043,-0.081,-0.12
DGCR8 (UniProt Q8WYQ5),-0.023,-0.048,0.039,-0.056,-0.014,-0.032,-0.012,0.04,-0.009,0.044,-0.01,-0.002,-0.061,-0.029,-0.02,-0.007,0.03,-0.032,-0.048,0.003
DHRS1 (UniProt Q96LJ7),-0.138,-0.089,-0.014,-0.037,0.406 (active),0.099,-0.281,-0.015,0.056,0.092,-0.009,-0.043,0.063,-0.064,-0.042,0.012,0.055,-0.001,0.033,-0.026
DFFB (UniProt O76075),0.003,-0.016,0.023,0.003,-0.008,0.015,0.049,-0.07,-0.028,-0.021,0.192,-0.062,0.008,0.155,0.012,0.038,-0.013,-0.049,0.026,-0.047
CKS1B (UniProt P61024),0.039,0.002,0.094,0.302 (active),-0.045,-0.183,0.047,0.023,0.068,-0.324 (active),-0.03,0.04,0.065,-0.066,0.011,0.069,0.106,-0.051,0,0.11
DLG3 isoform 2 (UniProt Q92796),0.008,0.073,-0.01,-0.047,0.125,0,0.097,0.043,0.055,0.065,-0.036,0.027,-0.062,0.146,-0.004,-0.007,0.085,-0.03,-0.031,-0.049
COG7 (UniProt P83436),-0.014,-0.008,-0.025,-0.068,-0.01,-0.059,-0.028,0.028,-0.044,0.058,0.02,0.007,-0.089,0.011,0.024,0,-0.001,0.033,-0.019,0.001
CNOT2 (UniProt Q9NZN8),-0.027,-0.014,-0.023,0.111,-0.008,-0.093,0.001,-0.01,0.024,-0.005,0.013,-0.011,-0.024,0.009,-0.018,-0.026,-0.074,0.024,0.02,-0.001
CHEK2 (UniProt O96017),0.08,-0.012,0.069,-0.011,0.002,-0.019,0.039,0.018,-0.046,-0.008,-0.022,0.285 (active),0.04,-0.007,0.05,-0.057,0.023,0.326 (active),0.013,0.035
DNAJC3 (UniProt Q13217),0.01,-0.015,0.047,0.001,0.046,0.012,0.014,-0.064,-0.002,-0.014,0.029,-0.019,0.074,0.008,0.023,0.11,-0.085,-0.055,0.012,0.005
CYP51A1 (UniProt Q16850),0.105,0.024,0.023,-0.036,-0.065,0.447 (active),0,0.089,0.385 (active),0.045,0.124,-0.026,0.048,0.034,0.083,-0.021,0.664 (active),-0.016,-0.009,-0.081
CXXC1 isoform 2 (UniProt Q9P0U4),-0.024,0.107,-0.089,0.058,0.154,-0.046,-0.028,0.018,-0.047,0.005,0.032,0.029,-0.504,0.026,-0.191,-0.159,-0.039,-0.013,-0.021,0.082

# Source: the supplement of paper PMC10849652
